Bioassay records as filed in PubChem.
TGFb SMAD3 inh = blocks TGF-b signaling. 1.2% of 410,000 active. HepG2 CAGA-GFP TGF-b/SMAD3 reporter, GFP fluorescence, 18 h; TGF-beta stimulated, 500 pg/mL final. AID 588855. Potency, µM (doses to about 46.1 µM), without a hit: top-dose activity, negative = inhibition, hits mostly inhibitors; also: potency is read from the fitted curve at half-maximal effect; % is scaled to controls: 0 for no effect and ±100 for the full control effect; nearly all actives have a fitted effect of over 65% in size
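TGF-beta reporter screen: HEPG2 CAGA-GFP, 1% FBS, 500 pg/mL TGF-beta final, 18 h; per-cell GFP summed per well; curves fitted and categorized by class.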
IL-1B inflam inh = blocks inflammasome-driven IL-1 beta release | THP-1 LPS/ATP IL-1B secretion, AlphaLISA, 16 h; hits give low values | activity change, % at 57.5 µM | 4.7% of 360,000 active; in the data active = activity change below about -50%; inconclusive = mostly about -30% to -49%; also: % is scaled to controls: 0 for no effect and ±100 for the full control effect
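THP-1 cells pretreated 1 hr with compounds (up to 57.5 uM final), then stimulated with LPS (250 ng/mL final) plus ATP (1.25 mM final); secreted IL-1B measured by AlphaLISA after 16 hr, decreased signal indicating inhibition.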
ATXN viability = viability counter-screen for ATXN expression inhibitors; Potency, µM (top dose mostly 56.7 µM), usual class: cytotoxic; 0.49% of 400,000 active; AID 651635; S2 cells (HEK-293 line with an ATXN2-luciferase reporter) viability, CellTiter-Fluor protease fluorescence, 24 h; also: potency is read from the fitted curve at half-maximal effect; nearly all actives have a fitted effect of over 40% in size
ATXN2 expr inh = inhibitors of ATXN2 expression | HEK-293 ATXN2-luciferase reporter, luminescence, 24 h | Potency, µM (series often up to 57 µM), inactives show top-dose activity change, negative = inhibition, usual class: inhibitors | 0.72% of 360,000 active; also: potency is read from the fitted curve at half-maximal effect; % is scaled to controls: 0 for no effect and ±100 for the full control effect; nearly all actives have a fitted effect of over 55% in size
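qHTS (up to 57 uM final) was run with 24 h compound exposure of reporter cells at 37 °C. Each well was multiplexed: SteadyGlo luminescence measured ATXN2-luciferase expression after a fluorogenic Gly-Phe-AFC viability readout (25 uM final).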
HepG2 tox = counter-screen for TGF-b inhibitors: cytotoxicity in HepG2 cells. HepG2 CAGA-GFP viability, ATP luminescence, 18 h. Potency, µM (series often up to 46.1 µM), for inactives: at the highest dose activity change, negative = cytotoxicity, most hits filed as cytotoxic. 0.76% of 410,000 active. AID 588856; also: potency is read from the fitted curve at half-maximal effect
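CellTiter-Glo luminescence gave cytotoxicity after 18 hours at 37 degrees C. The cells were HepG2 CAGA-GFP in 1% FBS DMEM, stimulated with 500 pg/mL TGF-beta after compound addition. %Activity was normalised to no-cell wells (complete cell-killing) and DMSO (no toxicity), and curves were fitted and classified.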
An asterisk follows results filed as active; i = inactive; ? = inconclusive; . = not tested or not shown; [ ] = another dose, or the depositor's remark. Only some compounds are listed: those with a hit (about 5.7% of all), similar ones and a draw of the others. Unless noted, calls follow the shape of the dose curve; as a rule, active = well fitted curve in the direction sought with a large enough effect; inconclusive = small, poorly fitted or top-dose-only effect, or another doubt; inactive = no such curve, though single readings can be large; an effect the other way counts as inactive or inconclusive.

SMILES	TGFb SMAD3 inh	IL-1B inflam inh	ATXN viability	ATXN2 expr inh	HepG2 tox
Cc1ccc(-n2ncc3c(N(C)Cc4ccccc4)ncnc32)cc1	14%	.	i	146%	7%
Cc1ccc(CSc2ccc3nnc(-c4ccccn4)n3n2)cc1	-13%	-10	i	4%	-29%
COc1ccc2oc(=O)c(-c3nnc(N)s3)cc2c1	-4%	-84*	.	-15%[11.3 µM]	6%
Cc1ccccc1-c1nc(CS(=O)(=O)CC(=O)NCCc2ccccc2)c(C)o1	14µM*	-22	i	-6%	-14%
CCCC(=O)NC(=S)Nc1ccc(N2CCN(C(=O)c3cccs3)CC2)cc1	?	-85*	i	?	-23%
COc1cccc(OCC(O)CN2CCN(CCN3C(=O)c4cccc5cccc(c45)C3=O)CC2)c1 (stereo unspecified)	-28%	-81*	i	-25%	-27%
Cc1cc(C)c2nc(-c3cccc(Cl)c3)c(C)c(C(=O)N3CCOCC3)c2c1	-19%	-82*	i	-11%	-3%
CCN(c1ncnc2c1cnn2-c1cc(Cl)ccc1C)C1CCCCC1	?	.	i	-9%	-33%
Cc1cc(N2CCN(c3ccccc3)CC2)n2cnnc2n1	-21%	.	.	.	-49%
CCN1C(=O)[C@H]2[C@@H](c3ccc(-c4cccc(Cl)c4)c(OC)c3)N3CCC[C@@]3(C(=O)OC)[C@H]2C1=O	?	-51*	?	?	-6%
Cc1cc(C(=O)NCCc2ccc(Cl)cc2)c2ccccc2n1	-5%	3	i	-12%	-22%
O=C(CSc1nnc(Cn2nnc3ccccc32)o1)N(Cc1ccc(F)cc1)c1ccccc1	11µM*	-82*	i	-32%	-22%
Cc1cc(C)n2c(Nc3ccc(Cl)cc3)c(-c3ccsc3)nc2n1	-14%	.	.	.	-20%
CCc1cccc(C)c1NC(=O)COCc1cc(-c2ccc3c(c2)OCO3)on1	-22%	.	.	.	-42%
Cc1ccccc1Oc1nnc(-c2cccs2)c2ccccc12	?	-12	i	-16%[11.3 µM]	14%
CC(C)c1ccc(OCc2nc(-c3ccccn3)no2)c(Br)c1	18%	-54*	i	56%	2%
CCOC(=O)c1c(-c2ccccc2)csc1NC(=O)c1nn(CC)cc1Br	2%	-67*	i	-7%	-5%
CCN(CCN(C)Cl)/[N+]([O-])=N/Oc1ccc([N+](=O)[O-])cc1[N+](=O)[O-]	?	.	.	.	-102%
CC1CCCCN1c1nnc(NC(=O)Nc2ccccc2F)s1 (stereo unspecified)	-11%	.	i	71%	-13%
CCCC[C@@H](CN[C@H](C)CNC)NCC1CCC(C(C)(C)C)CC1 (stereo partly specified)	?	-67*	32µM*	35µM*	18µM*
Fc1cccc(-c2cc3nc4c(c(N5CCC6(CC5)OCCO6)n3n2)CCCC4)c1	-4%	-70*	i	43%	4%
COc1cc2c(C(=O)N3CCN(C)CC3)c(C)n(-c3ccccc3)c2cc1Br	-11%	-16	.	.	-3%
COc1ccc(C(=O)SC2=NCCS2)cc1OC	-5%	0	.	.	-17%
CC(=O)Nc1sc2c(c1-c1nc3ccccc3s1)CNC2	.	.	.	22µM*	.
CCCCCCCCN1C(=O)[C@H](CC(=O)NCCc2ccccc2OC)C[C@@]2(C(=O)OCC)CCCC=C12	.	?	22µM*	?	.
SMILES	TGFb SMAD3 inh	IL-1B inflam inh	ATXN viability	ATXN2 expr inh	HepG2 tox
CCCCCc1c(-c2ccc(OC)cc2)ncn1CCc1ccccc1OC	.	-94*	.	?	.
CC1(C)CC(=O)C2=C(C1)NC1=C(C(=O)c3ccccc31)C2c1ccccc1 (stereo unspecified)	-14%	-85*	?	3%	-8%
Cc1cccc(C)c1OCCn1c(C2CC(=O)N(Cc3ccc(F)cc3)C2)nc2ccccc21 (stereo unspecified)	?	.	.	?	-57%
N#Cc1ccccc1Cn1c(=O)n(-c2cccc(C(F)(F)F)c2)c(=O)c2sccc21	-2%	.	.	.	5%
O=C(CCc1nnc2n(Cc3ccc(Cl)cc3)c(=O)c3ccccc3n12)NCCN1CCCC1	-25%	-59*	i	-16%	-40%
N#Cc1c(SCc2ccc(Cl)cc2)sc(C(=O)c2ccccc2)c1N	12%	15	i	-4%	-12%
